Assay [1] is described as follows: reduced mouse 2C T cell binding to pMHC/ICAM-1 vesicles – MLPCN validation set, flow cytometry, LFA-1/ICAM-1 modulator project, pilot screen (AID 2523;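 active = response below a set limit, under 55% cells CD8-positive and vesicle-bound, and CD8 cells' 90th-percentile brightness under 279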;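 for vesicle binding response: mean PE anti-B7-1 fluorescence of CD8+ cells relative to row control; 100% = QL9-loaded vesicles with DMSO vehicle in the same plate row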). The conditions noted are these: 2C mouse CD8+ T cells, at 7 µM, stronger effect = lower value; double positive events: measured here: CD8+/vesicle+ event percentage.
Assay [2] concerns the target Integrin beta-1 (Homo sapiens) + Integrin alpha-4 (Homo sapiens) (UniProt P13612+P05556). As to the kind of experiment: alpha4beta1 integrin LIBS antibody binding reduction – U937 cells, HUTS-21 mAb, flow cytometry, validation set, VLA-4 allosteric modulator project, pilot screen (AID 2674;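 active = inhibition above 50%, about 3 SD of the validation set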;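 note: antibody binding induced by the VLA-4 ligand LDV present at three times its Kd; 0% = LDV ligand with antibody and no compound and 100% = antibody without LDV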). To be noted: HUTS-21 LIBS mAb binding, at 6.7 µM, stronger effect = higher value, binding induced by LDV ligand. (In general: A flow cytometer gives signals particle by particle.)

Assay [3] is described as follows: calorie-restriction mimetic ROS inhibitors, yeast – validation compound set, pilot screen (AID 2706;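 active = superoxide response below 65% of plate, a cut near 3 SD across the whole screen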;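 note: yeast exposed to compound for one week at 30 degrees C before staining; 100% = mean of all compound wells on the same plate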). To be noted: S. cerevisiae aging, superoxide DHE fluorescence; at 10 µM, stronger effect = lower value.
Assay [4] has as its target Beta-adrenergic receptor kinase 1 (Homo sapiens) (UniProt P25098). As to the kind of experiment: GRK2 binders displacing RNA aptamer, biochemical, validation, human GRK2, bead flow cytometry (AID 488806;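 active = aptamer binding inhibition above 30%, about 3 SD of noise from non-fluorescent compounds; inactive = inhibition at or below 30%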). The conditions noted are these: bead-bound GRK2, FAM-aptamer displacement, at 10 µM, stronger effect = higher value.
Assay [5] deals with Beta-2 adrenergic receptor (Homo sapiens) (UniProt P07550). As to the kind of experiment: agonist-induced loss of surface beta2AR – cell-based, FAP fluorogen, flow cytometry, validation set, pilot screen (AID 504459;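 active = percent response above 42, roughly 3 SD of non-fluorescent test compounds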;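 note: agonist-driven loss of surface beta2AR via internalization measured by FAP dye flow cytometry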). The conditions noted are these: Am2.2-beta2AR cells, at 10 µM, stronger effect = higher value.
Sequence of Beta-2 adrenergic receptor (Homo sapiens) (P07550 whole entry, looked up): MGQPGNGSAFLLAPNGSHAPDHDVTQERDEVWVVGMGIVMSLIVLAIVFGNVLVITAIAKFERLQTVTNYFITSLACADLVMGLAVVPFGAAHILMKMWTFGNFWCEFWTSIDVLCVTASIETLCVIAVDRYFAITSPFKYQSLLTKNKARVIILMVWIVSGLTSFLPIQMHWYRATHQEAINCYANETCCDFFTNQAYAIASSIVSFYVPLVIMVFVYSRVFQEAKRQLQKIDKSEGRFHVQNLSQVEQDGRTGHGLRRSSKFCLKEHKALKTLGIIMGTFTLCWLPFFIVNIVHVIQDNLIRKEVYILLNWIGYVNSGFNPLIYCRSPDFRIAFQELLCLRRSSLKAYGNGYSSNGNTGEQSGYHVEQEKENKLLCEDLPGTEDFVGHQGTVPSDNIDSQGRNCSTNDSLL
Assay [6] addresses AP-2 complex subunit beta (Homo sapiens) (UniProt P63010). Put plainly: beta-arrestin/AP2 interaction blockers – biochemical, validation set, GST-AP2 beads, flow cytometry, pilot screen (AID 504541;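 active = inhibition above 54%, about 3 SD of non-fluorescent compounds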;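 note: AP2 carries R879A mutation and is captured from E. coli lysate; bead-bound FITC arrestin peptide fluorescence measuring arrestin peptide binding to AP2; 0% = DMSO wells and 100% = excess unlabeled arrestin peptide control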). The conditions noted are these: FITC arrestin peptide, at 10 µM, stronger effect = higher value, AP2 beta2 appendage fragment, R879A mutant.
Assay [7] is described as follows: cytosolic pH regulators acting via V-ATPase – S. cerevisiae, pHLuorin, HTS validation (AID 504600; in the data active = response above about 15%;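 note: plate controls were DMSO for no effect and reference compound for full effect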). The conditions noted are these: V-ATPase proton transport, at 10 µM, stronger effect = higher value.
The subject of assay [8] is anti-desmoglein-3 scFv antibody binding to human DSG3. As to the kind of experiment: blockers of pathogenic pemphigus antibody–desmoglein-3 binding – biochemical, validation compound set, bead-based, flow cytometry, pilot screen (AID 588368).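 Note: signal is the median channel fluorescence of bead-bound GFP antibody.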 To be noted: Protein G beads, DSG3-Fc, scFv-GFP binding, at 10 µM, stronger effect = lower value.
Assay [9] is described as follows: Nile Red efflux blockade in pump-expressing yeast – validation compound set, multiplex, phenotypic, pilot screen (AID 588506;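 active = efflux inhibition above 0.42, the validation set average plus 4 SD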;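 note: Nile Red retained in cells so higher fluorescence means more efflux inhibition; 0 = negative control wells and 1 = enniatin B 25 µM full block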). To be noted: S. cerevisiae pump-expressing triplex, Nile Red efflux flow cytometry; at 10 µM; stronger effect = higher value; the pumps come from Candida albicans.
Assay [10] concerns the target ATP-binding cassette sub-family B member 6 (Homo sapiens) (UniProt Q9NP58). Put plainly: blockers of ABCB6-driven porphyrin uptake – K562-ABCB6 cells, flow cytometry, validation set, pilot screen (AID 588550;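 active = inhibition above the screen-wide mean plus 3 SD, about 51%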;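 note: 0% = DMSO wells and 100% = benzethonium chloride 70 µM positive control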). The conditions noted are these: K562-ABCB6 porphyrin accumulation, 1 h, at 10 µM, stronger effect = higher value.
The nature of assay [11]: AML differentiation inducers, ER-HoxA9 marrow cells – cell-based, GFP/MAC1 double positive, flow cytometry, validation set, primary screen (AID 588685;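 active = differentiation response of at least 50%, scaled between solvent and reference control, from cells with both markers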;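 note: compound exposure lasts four days before antibody staining and flow analysis; 0% = DMSO wells and 100% = 5 µM fulvestrant positive control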). To be noted: stronger effect = higher value, normalized: vehicle 0, fulvestrant 100.

Structures are written as SMILES. Active and inactive are the calls of the source.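 Rule for the calls, unless noted: active = binding below the plate cutoff, the plate median minus 3 SD, with a reading above zero; inconclusive = below the plate cutoff but reading exactly zero; inactive = the rest.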

As usually defined, the inhibition is the change of the read-out against control, counted positive when it falls.

Sequence of Integrin beta-1 (Homo sapiens) + Integrin alpha-4 (Homo sapiens) (P05556 whole entry, looked up): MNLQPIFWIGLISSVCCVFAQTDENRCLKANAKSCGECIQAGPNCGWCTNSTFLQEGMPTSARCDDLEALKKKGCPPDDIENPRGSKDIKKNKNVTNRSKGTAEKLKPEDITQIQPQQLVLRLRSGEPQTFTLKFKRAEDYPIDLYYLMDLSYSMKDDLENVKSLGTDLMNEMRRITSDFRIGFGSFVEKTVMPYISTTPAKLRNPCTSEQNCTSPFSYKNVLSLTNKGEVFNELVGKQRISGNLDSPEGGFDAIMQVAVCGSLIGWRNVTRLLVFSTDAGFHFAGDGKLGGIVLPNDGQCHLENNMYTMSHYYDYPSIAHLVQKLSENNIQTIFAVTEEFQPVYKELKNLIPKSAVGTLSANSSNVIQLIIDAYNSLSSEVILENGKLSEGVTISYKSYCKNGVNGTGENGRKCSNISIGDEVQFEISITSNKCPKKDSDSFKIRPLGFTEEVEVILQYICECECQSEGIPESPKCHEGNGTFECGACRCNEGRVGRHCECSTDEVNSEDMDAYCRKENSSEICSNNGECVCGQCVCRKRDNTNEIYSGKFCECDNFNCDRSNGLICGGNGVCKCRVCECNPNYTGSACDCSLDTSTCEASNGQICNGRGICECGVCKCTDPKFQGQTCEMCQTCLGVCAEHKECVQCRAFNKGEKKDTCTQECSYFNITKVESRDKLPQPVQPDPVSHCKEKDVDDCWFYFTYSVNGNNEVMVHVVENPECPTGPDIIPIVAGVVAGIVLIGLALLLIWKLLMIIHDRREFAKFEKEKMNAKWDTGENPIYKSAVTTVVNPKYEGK
Sequence of Integrin beta-1 (Homo sapiens) + Integrin alpha-4 (Homo sapiens) (P13612 whole entry, looked up): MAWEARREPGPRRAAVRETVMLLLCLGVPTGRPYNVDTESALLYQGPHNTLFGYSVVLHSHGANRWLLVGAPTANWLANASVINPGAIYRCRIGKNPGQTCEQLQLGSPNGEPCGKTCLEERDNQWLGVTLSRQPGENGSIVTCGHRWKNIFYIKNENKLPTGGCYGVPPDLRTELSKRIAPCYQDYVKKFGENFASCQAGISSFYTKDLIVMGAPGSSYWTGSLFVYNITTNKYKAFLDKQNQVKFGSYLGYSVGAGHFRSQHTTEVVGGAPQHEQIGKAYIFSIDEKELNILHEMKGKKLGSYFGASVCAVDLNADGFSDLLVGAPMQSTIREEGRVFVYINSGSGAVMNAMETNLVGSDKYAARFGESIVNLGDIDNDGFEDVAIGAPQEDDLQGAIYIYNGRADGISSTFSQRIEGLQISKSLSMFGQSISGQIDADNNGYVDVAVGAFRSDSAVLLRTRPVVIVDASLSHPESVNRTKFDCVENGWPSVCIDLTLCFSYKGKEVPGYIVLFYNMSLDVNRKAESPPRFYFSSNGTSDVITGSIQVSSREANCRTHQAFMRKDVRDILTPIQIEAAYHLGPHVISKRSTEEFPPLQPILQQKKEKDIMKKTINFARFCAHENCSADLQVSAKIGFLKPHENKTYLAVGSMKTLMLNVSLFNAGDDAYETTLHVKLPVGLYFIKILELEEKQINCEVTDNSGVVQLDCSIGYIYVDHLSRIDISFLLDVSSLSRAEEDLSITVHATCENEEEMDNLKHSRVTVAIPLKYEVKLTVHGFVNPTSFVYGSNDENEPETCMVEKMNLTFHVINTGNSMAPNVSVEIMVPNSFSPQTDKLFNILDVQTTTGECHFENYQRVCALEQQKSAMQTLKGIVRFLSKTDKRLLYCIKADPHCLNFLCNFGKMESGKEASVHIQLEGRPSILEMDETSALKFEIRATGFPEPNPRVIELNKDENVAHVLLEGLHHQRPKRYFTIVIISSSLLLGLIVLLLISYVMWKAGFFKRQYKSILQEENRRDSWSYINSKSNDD
Sequence of ATP-binding cassette sub-family B member 6 (Homo sapiens) (Q9NP58 whole entry, looked up): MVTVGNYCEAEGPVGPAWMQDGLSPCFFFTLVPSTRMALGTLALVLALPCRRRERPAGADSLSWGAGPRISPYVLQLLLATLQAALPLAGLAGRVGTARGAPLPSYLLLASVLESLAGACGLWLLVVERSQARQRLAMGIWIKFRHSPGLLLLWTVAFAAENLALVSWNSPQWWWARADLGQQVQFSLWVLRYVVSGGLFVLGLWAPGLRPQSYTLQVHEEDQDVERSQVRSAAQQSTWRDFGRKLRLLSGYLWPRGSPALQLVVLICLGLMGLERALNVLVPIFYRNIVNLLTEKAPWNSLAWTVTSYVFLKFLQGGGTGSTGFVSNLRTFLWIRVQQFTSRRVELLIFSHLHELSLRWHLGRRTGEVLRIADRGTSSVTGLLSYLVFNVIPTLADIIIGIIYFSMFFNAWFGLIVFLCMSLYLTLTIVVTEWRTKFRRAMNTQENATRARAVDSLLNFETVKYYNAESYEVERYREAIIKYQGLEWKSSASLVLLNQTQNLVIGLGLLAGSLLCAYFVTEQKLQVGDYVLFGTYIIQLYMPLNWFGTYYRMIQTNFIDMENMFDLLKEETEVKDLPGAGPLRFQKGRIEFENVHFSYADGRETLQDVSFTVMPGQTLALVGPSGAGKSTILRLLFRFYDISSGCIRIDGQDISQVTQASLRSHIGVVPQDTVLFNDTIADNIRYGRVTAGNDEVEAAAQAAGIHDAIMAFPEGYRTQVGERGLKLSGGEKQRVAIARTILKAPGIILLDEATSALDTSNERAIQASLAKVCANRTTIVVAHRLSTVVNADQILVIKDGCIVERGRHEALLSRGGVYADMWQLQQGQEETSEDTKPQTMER
Sequence of AP-2 complex subunit beta (Homo sapiens) (P63010 whole entry, looked up, the tested form may be a part, one chain of several): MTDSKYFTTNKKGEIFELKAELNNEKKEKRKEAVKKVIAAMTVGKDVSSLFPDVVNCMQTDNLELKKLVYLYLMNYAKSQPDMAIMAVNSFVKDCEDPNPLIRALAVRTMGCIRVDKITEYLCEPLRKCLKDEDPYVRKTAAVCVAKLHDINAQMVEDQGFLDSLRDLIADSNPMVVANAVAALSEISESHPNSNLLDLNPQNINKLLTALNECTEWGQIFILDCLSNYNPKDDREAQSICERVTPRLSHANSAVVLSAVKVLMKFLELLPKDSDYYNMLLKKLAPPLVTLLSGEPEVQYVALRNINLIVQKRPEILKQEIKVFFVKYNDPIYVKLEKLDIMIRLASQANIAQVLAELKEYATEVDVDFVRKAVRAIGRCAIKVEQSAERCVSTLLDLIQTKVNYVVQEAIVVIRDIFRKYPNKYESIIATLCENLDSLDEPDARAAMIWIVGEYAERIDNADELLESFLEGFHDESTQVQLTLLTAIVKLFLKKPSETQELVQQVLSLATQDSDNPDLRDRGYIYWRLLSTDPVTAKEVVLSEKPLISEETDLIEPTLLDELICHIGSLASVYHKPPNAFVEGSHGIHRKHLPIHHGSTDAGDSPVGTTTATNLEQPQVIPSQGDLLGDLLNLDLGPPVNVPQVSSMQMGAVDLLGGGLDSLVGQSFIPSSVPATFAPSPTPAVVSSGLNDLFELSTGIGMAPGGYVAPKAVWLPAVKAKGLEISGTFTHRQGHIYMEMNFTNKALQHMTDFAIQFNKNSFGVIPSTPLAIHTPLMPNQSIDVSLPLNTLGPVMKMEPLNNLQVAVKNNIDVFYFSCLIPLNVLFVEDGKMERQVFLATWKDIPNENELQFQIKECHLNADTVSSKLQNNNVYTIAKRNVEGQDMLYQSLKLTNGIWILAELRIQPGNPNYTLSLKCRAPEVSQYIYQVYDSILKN
Sequence of Beta-adrenergic receptor kinase 1 (Homo sapiens) (P25098 whole entry, looked up): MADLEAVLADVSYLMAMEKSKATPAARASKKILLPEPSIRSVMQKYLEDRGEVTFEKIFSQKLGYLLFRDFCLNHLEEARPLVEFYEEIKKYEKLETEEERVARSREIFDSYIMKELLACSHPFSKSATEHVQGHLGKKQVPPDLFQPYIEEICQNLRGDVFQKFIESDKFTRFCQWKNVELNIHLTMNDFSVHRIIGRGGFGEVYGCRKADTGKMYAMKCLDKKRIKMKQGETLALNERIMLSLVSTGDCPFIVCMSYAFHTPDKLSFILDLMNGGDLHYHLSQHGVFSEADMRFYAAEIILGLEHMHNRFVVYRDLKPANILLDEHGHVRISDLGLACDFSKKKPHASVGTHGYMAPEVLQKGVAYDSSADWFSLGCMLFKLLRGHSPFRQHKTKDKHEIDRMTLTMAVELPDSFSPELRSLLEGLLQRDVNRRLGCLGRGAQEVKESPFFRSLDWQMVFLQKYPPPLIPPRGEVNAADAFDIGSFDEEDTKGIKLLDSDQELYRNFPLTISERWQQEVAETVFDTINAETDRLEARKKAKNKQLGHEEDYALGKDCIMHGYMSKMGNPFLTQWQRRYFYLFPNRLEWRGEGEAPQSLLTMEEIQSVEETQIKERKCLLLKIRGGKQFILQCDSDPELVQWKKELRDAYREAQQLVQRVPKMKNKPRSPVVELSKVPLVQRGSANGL

On to `COc1ccc(S(=O)(=O)NC(Cc2cnc[nH]2)C(=O)O)cc1` (configuration not stated), for which the double positive events in assay [1] was found to be 49.4%. The vesicle binding response in [1] is 8.1% (active). The inhibition in assay [2] was 9.13% (inactive); in assay [6], -1% (inactive); in [10], -19% (inactive). Moreover, the superoxide response (% of plate) in [3] is 100% (inactive). In assay [4], the aptamer binding inhibition was 1% (inactive). In addition, the response in assay [5] was -7.36% (inactive); in assay [7], 1.95% (inactive). For the same molecule, the binding (% of control) in assay [8] is 99.1% (inactive). For the same molecule, the efflux inhibition (fraction of control) in assay [9] was -0.35 (inactive). The differentiation response in assay [11] is -20% (inactive).
`CC(C)(C)C(=O)NC(=S)Nc1sc2c(c1C(N)=O)CCC2`: the double positive events in assay [1] worked out at 60.2%. Moreover, the vesicle binding response in [1] was 119% (inactive). In addition, the inhibition is -4.52% (inactive) in assay [2], 2.56% (inactive) in [6] and 4% (inactive) in [10]. For the same molecule, in [3], the superoxide response (% of plate) is 109% (inactive). Also, the aptamer binding inhibition in [4] was 2% (inactive). The response in assay [5] was 7.03% (inactive); in assay [7], -1.19% (inactive). Besides, in assay [8], the binding (% of control) was 96.6% (inactive). Moreover, the efflux inhibition (fraction of control) in assay [9] is -0.24 (inactive). In assay [11], the differentiation response was -29.6% (inactive).
In the case of `C=C(C)COc1ccc(-c2nc(N)ncc2-c2ccc(OC)cc2)c(O)c1`, the double positive events in assay [1] was determined as 55.6%. Moreover, the vesicle binding response in assay [1] was 43.9% (inactive). Moreover, the inhibition in [2] was 20.3% (inactive); in assay [6], -4.84% (inactive); in assay [10], 4% (inactive). Further, the superoxide response (% of plate) in [3] was 111% (inactive). Moreover, in assay [4], the aptamer binding inhibition is 1% (inactive). The values for the response in assay [5] and in assay [7] were -10.8% (inactive) and 1.42% (inactive), respectively. Further, the binding (% of control) in [8] is 92% (inactive). For the same molecule, in assay [9], the efflux inhibition (fraction of control) is -0.45 (inactive). The differentiation response in assay [11] is -9.53% (inactive).
For the molecule `O=C(Nc1ccccc1)OCC1CCCN2CCCCC12` (configuration not stated), the double positive events in assay [1] was determined as 80%. Also, the vesicle binding response in assay [1] is 511% (inactive). Further, the inhibition in assay [2] is -0.27% (inactive); in assay [6], -10.6% (inactive); in [10], 16% (inactive). In addition, the superoxide response (% of plate) in assay [3] was 93.9% (inactive). Moreover, the aptamer binding inhibition in assay [4] was -2% (inactive). The results for the response in assay [5] and in assay [7] were -23.8% (inactive) and 1.1% (inactive), respectively. Moreover, the binding (% of control) in assay [8] is 112% (inactive). The efflux inhibition (fraction of control) in assay [9] is -0.04 (inactive). Besides, the differentiation response in assay [11] is 63% (active).
Take `COc1ccc2cc[nH]c2c1`: in assay [1], the double positive events came to 67.5%. Besides, in assay [1], the vesicle binding response was 407% (inactive). The results for the inhibition in [2], in assay [6] and in assay [10] were -5.38% (inactive), -3.08% (inactive) and 5% (inactive), respectively. Moreover, the superoxide response (% of plate) in assay [3] is 104% (inactive). Besides, in [4], the aptamer binding inhibition is 2% (inactive). Further, the response was -20.2% (inactive) in assay [5] and 0.61% (inactive) in assay [7]. Further, the binding (% of control) in [8] was 103% (inactive). Further, the efflux inhibition (fraction of control) in assay [9] is 0 (inactive). Further, the differentiation response in assay [11] is -10.9% (inactive).
Regarding `CC(=O)/C=C/c1ccc(C)o1`, the double positive events in assay [1] amounted to 62.2%. In assay [1], the vesicle binding response was 175% (inactive). Besides, the inhibition in [2] is 5.03% (inactive); in [6] it was 15.9% (inactive); in assay [10] it was 3% (inactive). Besides, the superoxide response (% of plate) in [3] was 95.6% (inactive). In addition, the aptamer binding inhibition in assay [4] is -4% (inactive). Further, the values for the response in assay [5] and in assay [7] were 14.7% (inactive) and 0.22% (inactive), respectively. Besides, in [8], the binding (% of control) was 102% (inactive). In addition, the efflux inhibition (fraction of control) in assay [9] was 0.51 (active). Further, the differentiation response in assay [11] is 28% (inactive).

Values taken from PubChem BioAssay.
